Reference: PubChem BioAssay AID1511 (Johns Hopkins Ion Channel Center, 2009)
Among all 310,000 compounds or so, about 1,600 (0.52%) were called active. This excerpt belongs to a sample that is enriched for actives. Unmarked numbers belong to inactive results.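 How the source made its calls: active means activation above the mean of controls blocked by dofetilide plus 5 SD; inactive means the rest.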

target: Voltage-gated inwardly rectifying potassium channel KCNH2 (Homo sapiens) (UniProt Q12809); experiment: hERG rescue from dofetilide block, primary screen, cell-based, CHO-hERG, FluxOR thallium flux, dofetilide IC70 (AID 1511); settings: dofetilide IC70 present, at 10 µM, active compounds read high;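 further: thallium influx through hERG after potassium depolarization seen as dye fluorescence rise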
Sequence (Q12809 whole entry, looked up): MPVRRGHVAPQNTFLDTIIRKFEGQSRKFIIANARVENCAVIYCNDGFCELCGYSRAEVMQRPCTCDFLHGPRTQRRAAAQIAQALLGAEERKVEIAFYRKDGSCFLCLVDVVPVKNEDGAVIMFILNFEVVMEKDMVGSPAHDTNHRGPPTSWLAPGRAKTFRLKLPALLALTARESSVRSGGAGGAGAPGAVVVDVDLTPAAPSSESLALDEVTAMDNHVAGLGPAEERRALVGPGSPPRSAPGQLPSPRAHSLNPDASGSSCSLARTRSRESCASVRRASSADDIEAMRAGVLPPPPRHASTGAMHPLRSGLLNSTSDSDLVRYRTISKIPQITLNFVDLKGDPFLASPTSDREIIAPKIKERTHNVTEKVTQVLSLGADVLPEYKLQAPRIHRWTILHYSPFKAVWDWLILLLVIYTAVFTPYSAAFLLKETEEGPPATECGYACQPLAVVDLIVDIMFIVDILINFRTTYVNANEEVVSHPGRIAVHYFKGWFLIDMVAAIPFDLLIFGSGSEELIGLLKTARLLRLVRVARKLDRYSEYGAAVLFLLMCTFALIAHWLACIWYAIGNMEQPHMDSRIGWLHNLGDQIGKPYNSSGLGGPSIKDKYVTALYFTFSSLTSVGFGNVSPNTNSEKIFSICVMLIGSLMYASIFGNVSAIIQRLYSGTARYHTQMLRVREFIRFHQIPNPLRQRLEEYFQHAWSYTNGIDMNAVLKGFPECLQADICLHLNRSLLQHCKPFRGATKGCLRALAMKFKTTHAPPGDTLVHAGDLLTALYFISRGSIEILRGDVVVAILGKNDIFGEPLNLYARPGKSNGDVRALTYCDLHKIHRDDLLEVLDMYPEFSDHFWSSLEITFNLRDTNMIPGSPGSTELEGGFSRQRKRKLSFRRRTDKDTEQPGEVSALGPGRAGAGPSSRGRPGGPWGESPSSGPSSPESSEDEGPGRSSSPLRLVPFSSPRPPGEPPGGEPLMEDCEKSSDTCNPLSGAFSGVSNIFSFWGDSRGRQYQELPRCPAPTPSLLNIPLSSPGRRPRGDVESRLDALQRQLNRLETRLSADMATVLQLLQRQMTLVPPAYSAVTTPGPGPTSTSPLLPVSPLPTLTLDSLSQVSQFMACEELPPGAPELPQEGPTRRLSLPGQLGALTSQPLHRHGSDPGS

Compound	activation (rescue from dofetilide block), less the hit threshold
CC(=O)Cc1nsc(NC(=O)c2ccc(Cl)cc2Cl)n1	-13.1%
Cc1ccc(NNC(=O)c2c(F)cccc2Cl)cc1Cl	-7.77%
CCOC(=O)c1c(C)oc2cc(Sc3ccccc3)c(O)c(O)c12	-5.84%
Cc1ccc(N(CC(=O)Nc2cc(C)cc(C)c2)S(=O)(=O)c2cccc3nonc23)cc1	4.86% (active)
Cc1ccn(C(CC(=O)c2ccc(Br)cc2)C(=O)O)n1 (configuration not stated)	5% (active)
CCOC(=O)c1c(NC(=S)Nc2ccccc2)sc2c1CCN(C)C2	-15.5%
O=C(CSc1nnc(-c2ccccc2O)o1)NC1CCCCC1	-7.03%
COc1ccc(OC)c(C2C3=C(N=c4s/c(=C\c5cccc(O)c5)c(=O)n42)c2ccccc2CC3)c1 (configuration not stated)	-0.7%
C/C(CC(=O)Nc1ccc(Cl)cc1)=N\NC(=O)C(=O)NCCO	-8.82%
O=C(/C=C/c1ccco1)NC(=S)Nc1ccccc1Br	0.92%
Cc1cc(Cl)ccc1NNC(=O)c1snnc1C	-9.34%
NS(=O)(=O)c1ccc(CNC(=O)c2ccc(Cl)cc2[N+](=O)[O-])cc1	-2.96%
CC(C)NC(=O)CCCn1c(=S)[nH]c2cc3c(cc2c1=O)OCO3	-9.07%
Cc1cc(C)c2c(=O)[nH]c(SCC(=O)Nc3ccc(Br)cc3)nc2n1	-11.1%
Fc1ccc2nc(Nc3nc4c(s3)CCCC4)sc2c1	10.5% (active)
CCC1OC(c2ccc([N+](=O)[O-])cc2)=Nc2ccccc21 (configuration not stated)	-15.1%
COc1cc(OC)c(NC(=O)C2CCCN2C(=O)OCc2ccccc2)cc1Cl (configuration not stated)	-14.7%
CCOC(=O)N1CCN(C(=O)CN(c2ccc(C)c(C)c2)S(=O)(=O)c2ccccc2)CC1	-9.17%
COC(=O)c1sc(NC(=O)c2csc3c2CCCC3)nc1C	-6.43%
COCCCNC(=O)[C@H]1N2C(=O)c3ccccc3C2SC1(C)C (some centres not stated)	-7.64%
COCCCNC(=O)CN1C(=O)CSc2ccc(S(=O)(=O)N3CCOCC3)cc21	-5.64%
CCOC(=O)N1CCC(NC(=O)c2ccc3nc(N4CCOCC4)sc3c2)CC1	-5.7%
CCSc1ccccc1C(=O)NCc1ccc(OC)cc1	0.47%
CC(=O)N1CCc2cc(Br)cc(S(=O)(=O)CCC(=O)Nc3c(C)n(C)n(-c4ccccc4)c3=O)c21	-18%
COCCCn1c(Cc2csc(Nc3cccc(Cl)c3)n2)nnc1SCC(=O)OC1CCCCC1	-9.88%

Compound	activation (rescue from dofetilide block), less the hit threshold
O=C(Cn1ccc2cc(S(=O)(=O)N3CCCC3)ccc21)NCc1ccccc1	-5.85%
CC1(C)Cc2cccc(OCC(=O)NCc3ccccc3)c2O1	-7.06%
Cc1ccc2c(c1)N(S(=O)(=O)c1cc(-c3cc(C)no3)ccc1C)CCO2	-7.78%
O=P(O)(CP(=O)(c1ccccc1)c1ccccc1)c1ccccc1	-3.04%
CCOC(=O)C(=CNc1cccc(C)n1)C(=O)OCC	5.91% (active)
Cc1c(NC(=O)C(C)Oc2cccc(Cl)c2)c(=O)n(-c2ccccc2)n1C (configuration not stated)	-2.29%
CC(C)C(=O)Nc1nnc(Sc2ccc(N(C)C)cc2)s1	-6.31%
COc1ccc(C23NCCN2C(=O)c2ccccc23)cc1 (configuration not stated)	-7.58%
Cc1ccc2c(c1)N(CC(=O)N1CCC(C)CC1)C(=O)c1cccnc1O2	-4.18%
CCCCCN1CC(O)=C(c2ccccc2)C1=N	5.35% (active)
CCC(C(=O)NC1CCCC1)N(C(=O)Cn1nnc(-c2ccc(C)o2)n1)c1ccc(OC)c(OC)c1 (configuration not stated)	-1.5%
O=C(Nc1ccc(-c2cscn2)cc1)C1CCCN(Cc2ccc(CO)o2)C1 (configuration not stated)	-2.17%
CC1(C)Cc2cccc(OCC(=O)Nc3nccs3)c2O1	7.68% (active)
COc1ccc(Cl)cc1C(=O)NNC(=S)NC1CCCC1	5.84% (active)
COc1ccc(S(=O)(=O)NCC(c2ccco2)N2CCOCC2)cc1 (configuration not stated)	-10.9%
Cc1ccc(NC(=O)CSCC(=O)NC2CCCCC2)cc1	-3.26%
CC1(OC(=O)C2CCCC2)C(=O)C=C2C=C(c3ccc(C#N)cc3)OC=C2C1=O (configuration not stated)	7.34% (active)
Cc1cc(C)c(NC(=O)CSc2nc3ccncc3[nH]2)c(C)c1	-2.72%
Cc1ccc(NC(=S)NC2CCCC2)cc1	4.71% (active)
COc1ccc2c(c1)OC(O)(C(F)(F)C(F)F)CC2=O (configuration not stated)	-2.37%
COc1cc(OC)cc(/C(N)=N/O)c1	-15.6%
O=Cc1c(NCCc2cccc(F)c2)c2ccccc2[nH]c1=O	-6.93%
CCO[C@H]1OC(C(=O)O)=C[C@@H](C2CCCCC2)[C@@H]1CCCO	-4.25%
Cn1cc(S(=O)(=O)N2CCN(c3ccc(F)cc3)CC2)c(=O)n(C)c1=O	-3.11%
COc1ccc(N2CCN(c3ccc([N+](=O)[O-])nc3)CC2)cc1	7.73% (active)

Compound	activation (rescue from dofetilide block), less the hit threshold
CCOc1ccc(N=C2NC(=O)S/C2=C\c2ccc(O)cc2)cc1	-4.52%
Nc1nc(-c2ccccc2)cc(-c2ccccc2)n1	-6.21%
O=C(NCc1ccccn1)c1c(O)c2c([nH]c1=O)CCCC2	-0.66%
COc1ccc(Cl)cc1C(=O)NNC(=S)NC(=O)/C=C/c1ccco1	34.2% (active)
O=S(=O)(NCCCc1ccccc1)c1ccc(Br)cc1	-3.29%
Cc1cc(O)c(C2(O)C(=O)Nc3ccccc32)cc1C (configuration not stated)	-4.06%
O=C(O)c1ccccc1-c1ccccc1C(=O)NCCc1ccccc1	-5.86%
COc1nc(NC2CCCCC2)nc(N2CCCCCC2)n1	-7.83%
CC(C)C(C(=O)NCc1ccco1)N(CC1CCCO1)C(=O)CNS(=O)(=O)c1ccc(F)cc1 (configuration not stated)	0.16%
COc1ccc(-c2cc(C(=O)N(C)Cc3ccccc3)c3ccccc3n2)cc1	-21.9%
Cc1cccc(NC(=O)c2ccc([N+](=O)[O-])o2)c1	-12.5%
COC(=O)c1sc(NC(=S)NC(=O)c2ccc(C)cc2)nc1C	7.72% (active)
O=C(OCC(=O)N1CCN(C(=O)c2ccco2)CC1)c1cccc(O)c1	-4%
CC1CCN(C(=S)NC2CC3CCC2C3)CC1 (configuration not stated)	-8.02%
O=c1[nH]c(/C=C\c2cccc(C(F)(F)F)c2)nc(O)c1[N+](=O)[O-]	-0.14%
Cc1cc(C(=O)NCCc2ccc(Cl)cc2)c(C)o1	-9.03%
CCOC(=O)C1=C(C)Nc2sc(C(=O)c3ccc(Br)cc3)c(N)c2C1c1ccc(C(=O)OC)cc1 (configuration not stated)	-8.23%
NS(=O)(=O)c1cccc(NC(=O)CC23CC4CC(CC(Br)(C4)C2)C3)c1	-7.94%
N/C(=N\OC(=O)CC1CCCCC1)c1ccccc1	-5.76%
CCOC(=O)C1CCN(C(=O)COc2cccc3ccccc23)CC1	-10.3%
COc1ccc(CN2CCOC2=O)cc1OC	-6.78%
O=C(CCl)Nc1cccc(CP(=O)(c2ccccc2)c2ccccc2)c1	-8.43%
Cc1nc(-c2ccc(Cl)cc2)sc1C(=O)NN	-10.7%
Cn1c(SCC(=O)N2CCOCC2)nnc1-c1ccc2ncccc2c1	-4.81%
Cc1cccc(C(=O)NC(=S)N(C)C2CCCCC2)c1	11.6% (active)

Compound	activation (rescue from dofetilide block), less the hit threshold
Cc1nn(-c2cc(Cl)ccc2N)c(=O)c2ccccc12	7.47% (active)
Cc1n[nH]c(=O)c2c(NC(=O)COC(=O)c3ncc(Cl)c(Cl)c3Cl)oc(C)c12	-12.6%
O=C1CCCC2=C1C(c1ccccc1)n1c(s/c(=C/c3cccc(F)c3)c1=O)=N2 (configuration not stated)	5.71% (active)
CCC1(C)Cc2c(sc3nc4n(c(=O)c23)CCCS4)CO1 (configuration not stated)	-3.92%
O=C(NC1CCCC1)C(c1c(F)cccc1Cl)N(C(=O)c1csnn1)C1CC1 (configuration not stated)	-2.39%
Cc1ccc2nc(-c3ccncc3)cc(C(=O)Nc3ccc4c(c3)OCCO4)c2c1	6.28% (active)
S=c1[nH]c2ccccc2c2ccccc12	6.26% (active)
CCOc1ccc2nc(N(CCCN(C)C)C(=O)c3ccc(C(=O)c4ccccc4)cc3)sc2c1	-26.7%
CC(C)CCNC(=O)C1CCC(CNc2c(N3CCC(C)CC3)c(=O)c2=O)CC1 (configuration not stated)	-6.27%
Cc1ccc(N2C(=O)C3N=NN(CC(=O)N4N=C(c5cccc6ccccc56)CC4c4ccccc4)C3C2=O)cc1 (configuration not stated)	-4.02%
C=CCc1cc(S(=O)(=O)c2ccc(O)c(CC=C)c2)ccc1O	-8.79%
CCOC(=O)/C=C/C(=O)OCC(=O)NC(c1ccccc1)c1ccccc1	-0.47%
O=C(Nc1ccc(OCC(=O)N2CCOCC2)cc1)c1cc(F)c(F)cc1Cl	-9.32%
CC12c3ccccc3C(c3ccccc31)C1C(=O)N(Cc3cccnc3)C(=O)C12 (configuration not stated)	-9.37%
COc1ccc2oc(N)c(C=O)c(=O)c2c1	-3.18%
CCOC(=O)CSC1=N/C(=C/c2ccc(-n3cncn3)cc2)C(=O)N1C(C)=O	-12%
O=C(O)c1cccc(N2C(=O)Nc3ccccc3N2O)c1	5.69% (active)
COC(=O)c1cccc(-n2[nH]nnc2=S)c1	-7.53%
Brc1ccc(Nc2c3c(nc4ncnn24)CCC3)cc1	-14.2%
CCOc1ccc2nc(/N=C/c3nc(-c4ccccc4)oc3O)sc2c1	17.1% (active)
C=CCC1=C/C(=C\c2c(N)n3nc(CC(=O)N4CCOCC4)sc3nc2=O)C=C(OC)C1=O	-8.72%
Cc1cccc(-c2nc3ccccc3c(=O)n2NC(=O)Cc2ccc(Cl)cc2)c1	-2.81%
